Experimental data published in PubChem BioAssay AID624111 (Johns Hopkins Ion Channel Center, 2012).
In all, about 4,000 compounds went through this assay and about 60 (2%) were called active.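 The calls were made as follows: active = duplicate-averaged calcium fluorescence ratio at least three times the standard deviation of buffer wells, a nonspecific response in parental cells; inactive = the rest.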 Shown is part of a subset that was picked to be rich in actives.

Experiment: nonspecific calcium signal in parental HEK293, confirmation, counter-screen for MrgX1 antagonist project, parental HEK293 cells, Fluo-4 calcium flux (AID 624111)
Settings: parental HEK293, Fluo-4 calcium fluorescence, FDSS; at 10 µM

| Structure (SMILES) | fluorescence ratio F(max-min)/F0 |
| --- | --- |
| CCOC(=O)c1c(NC(=O)CNC2CCCc3ccccc32)sc(C(N)=O)c1C (stereo not drawn) | inactive |
| COc1ccc(S(=O)(=O)N2CCN(C(=O)NC3CCCCC3)CC2)cc1 | inactive |
| Cc1ccc2c(C)c(C(=O)N(C)CCC3CCCCO3)oc2c1C (stereo not drawn) | inactive |
| CCCc1nc2c(c(=O)c3ccccc3n2C)c(=O)n1C1CCCCCC1 | inactive |
| CCOCc1nnc(NC(=O)CCC2CCCCC2)s1 | inactive |
| COc1ccc(C(=O)Nc2c(N)nc(SCC(=O)N3CCC(C)CC3)[nH]c2=O)cc1OC | inactive |
| O=C(c1ccc(OC2CCN(C(=O)c3cccnc3)CC2)cc1)N1CCCCCC1 | inactive |
| Cc1ccc(CS(=O)(=O)c2ncc(Cl)c(C(=O)Nc3nnc(C)s3)n2)cc1 | inactive |
| FC(F)Oc1ccc(NC(=S)NCc2ccco2)cc1Cl | inactive |
| CCCc1[nH]nc2c1C(c1ccc(Br)s1)C(C#N)=C(N)O2 (stereo not drawn) | inactive |
| CCN(c1cccc(C)c1)S(=O)(=O)c1ccc(-c2coc(C)n2)cc1 | inactive |
| CN1C(CC(=O)Nc2ccc(Br)cc2)c2ccccc2CC1(C)C (stereo not drawn) | inactive |
| Cc1ccnc(-n2sc3ccccc3c2=O)n1 | inactive |
| O=S(=O)(c1ccc2ccccc2c1)N1CCN(S(=O)(=O)N2CCOCC2)CC1 | inactive |
| COc1cccc(-c2cnc(OC(C)(C)C)nc2OC(C)(C)C)c1 | inactive |
| Cc1ccc2cc(/C=N/Nc3ccc(C(=O)O)cc3)c(Cl)nc2c1 | inactive |
| CCOC(=O)c1c(NC(=O)CSc2cn(CC)c3ccccc23)sc2c1CCC2 | inactive |
| Cc1ccc(S(=O)(=O)N(C)c2nc3ccccc3n3c(C(C)C)nnc23)cc1 | inactive |
| COc1cc(C(F)(F)F)nc2c(Br)c(C(C)(C)C)nn12 | inactive |
| Cc1nn(-c2ccccc2)c2c1C(c1ccc(F)cc1)C(C#N)=C(N)O2 (stereo not drawn) | inactive |
| Cc1occc1C(=O)Nc1nnc(-c2ccncc2)s1 | inactive |
| O=C(Cn1c(-c2cncs2)nc2ccccc21)NC1CCCC1 | inactive |
| CN(CC(=O)Nc1ccccc1Cl)C(=O)COc1cccc2c1OC(C)(C)C2 | inactive |
| Brc1ccccc1C1Nc2cccc3cccc(c23)N1 | inactive |

| Structure (SMILES) | fluorescence ratio F(max-min)/F0 |
| --- | --- |
| CCN(CC)CC(=O)Nc1nn(-c2ccccc2)nc1C(N)=O | inactive |
| CCc1cc2c(SCC(=O)Nc3ncc(Cl)c(C)c3Cl)ncnc2s1 | inactive |
| COc1ccc([N+](=O)[O-])cc1NC(=O)COC(=O)/C=C/c1ccco1 | inactive |
| COc1ccc(NC(=O)c2cc(-c3ccc(C)o3)nc3ccccc23)cc1 | inactive |
| CC1CCN(S(=O)(=O)c2nnc(NC(=O)COc3ccccc3F)s2)CC1 | inactive |
| S=C(NCc1ccc(Cl)cc1)NC12CC3CC(CC(C3)C1)C2 | inactive |
| CC(C)OCCCNc1ncnc2c1[nH]c1ccc(F)cc12 | inactive |
| Cc1cccc(-n2c(Cc3cc(=O)[nH]c(=O)[nH]3)nnc2SC(C)C)c1 | inactive |
| O=C1CCCN1CCCNC(=S)Nc1ccc(F)c(Cl)c1 | inactive |
| Cc1cccc(NC(=O)C(C)N2C(=O)C3C4CC(C(Br)C4Br)C3C2=O)c1 (stereo not drawn) | inactive |
| Cc1onc(-c2ccccc2)c1C(=O)NNC(=S)NC(=O)c1ccc(F)cc1 | inactive |
| O=c1c2cc(Br)ccc2nc(-c2cccc(Cl)c2)n1O | inactive |
| O=C(CN1CCN(c2ccccn2)CC1)NC1CCCCC1 | inactive |
| CCN(C(=O)CSc1nnc2ccccn12)C1CCS(=O)(=O)C1 (stereo not drawn) | inactive |
| CN1/C(=C\C=C2\N=C(c3ccc(F)cc3)OC2=O)C(C)(C)c2ccccc21 | inactive |
| O=C1C(Cc2ccc(O)cc2)NC(=S)N1Cc1ccccc1 (stereo not drawn) | inactive |
| OCCn1c(-c2ccccc2)csc1=Nc1ccccc1 | inactive |
| COc1cc(C2/C(=C(\O)c3ccc4c(c3)CC(C)O4)C(=O)C(=O)N2Cc2ccco2)ccc1O (stereo not drawn) | inactive |
| Cc1nonc1C1CCCN1Cc1nc(-c2ccc(F)cc2F)oc1C (stereo not drawn) | inactive |
| CCOc1ccc2nc(/N=C/c3nc(-c4ccccc4)oc3O)sc2c1 | 0.438 (active) |
| COc1ccc(OC)c(Nc2nc3ccccc3n3cnnc23)c1 | inactive |
| Cc1cccc(Cn2cnc3c(N)c(C)c(C)cc32)c1 | inactive |
| c1ccc(-c2[nH]ncc2-c2nc3ccccc3[nH]2)cc1 | inactive |
| CCSc1nsc(NC(=O)Nc2cccc(C(C)=O)c2)n1 | inactive |

| Structure (SMILES) | fluorescence ratio F(max-min)/F0 |
| --- | --- |
| CCCCOC(=O)CNc1nnc(SCC(=O)OCC)[nH]c1=O | inactive |
| COC(=O)c1sccc1NS(=O)(=O)c1ccc(F)cc1F | inactive |
| CCC1CCCCN1CCNC(=O)c1[nH]c(C)c(C(C)=O)c1C (stereo not drawn) | inactive |
| O=C(Nc1cccc(Cl)c1)c1cncn1-c1ccc(F)cc1 | inactive |
| Cc1cccn2c(=O)c(/C=C3\SC(=S)N(CC(C)C)C3=O)c(NCCCOC(C)C)nc12 | 0.164 (active) |
| O=C(Nc1ccc(Br)cc1F)C1CC(=O)N(C2CCCCC2)C1 (stereo not drawn) | inactive |
| Cc1ccc2c(c1)c1ncnc(N3CCc4ccccc4C3)c1n2C | inactive |
| CCOc1ccc(C(=O)NC2CCN(S(=O)(=O)CC)CC2)cc1 | inactive |
| CCOC(=O)c1c(C)[nH]c(=S)c(C#N)c1-c1ccccc1 | inactive |
| C=CCOc1cccc(C2C(C(=O)c3ccc(C)o3)=C(O)C(=O)N2c2nnc(C)s2)c1 (stereo not drawn) | inactive |
| O=C(COC(=O)C1CCN(S(=O)(=O)c2ccc3c(c2)OCCO3)CC1)Nc1ccccc1OC(F)F | inactive |
| Clc1ccc(-c2nc3ccccn3c2CN2CCSCC2)cc1 | inactive |
| Cc1cc(Nc2cc(N3CCN(C)CC3)nc(Sc3ccc(NC(=O)C4CC4)cc3)n2)n[nH]1 | inactive |
| Cc1cc2oc3ccc(NCCC4CCCN4C)cc3c(=O)c2cc1C (stereo not drawn) | inactive |
| CCC(C)c1ccccc1N1CC(C(=O)N2CCN(S(=O)(=O)c3ccc(F)cc3)CC2)CC1=O (stereo not drawn) | inactive |
| CC1CCCCN1S(=O)(=O)c1ccc(C(=O)Nc2nnc(-c3cccs3)o2)cc1 (stereo not drawn) | inactive |
| O=C(Nc1nnc(-c2ccccc2)o1)c1cc(-c2cccs2)nc2ccccc12 | inactive |
| CCc1ccc2nc3sc(C(=O)Nc4nnc(CC)s4)c(N)c3cc2c1 | 0.589 (active) |
| O=C(Cc1ccccn1)c1ccc(O)cc1O | inactive |
| O=C(Cc1nc2ccccc2[nH]c1=O)c1ccc(Cl)cc1 | inactive |
| COCCCNC(=O)C1CCN(c2ccc(N3CCOCC3)nn2)CC1 | inactive |
| Cc1ccc(C(=O)COC(=O)CCN2C(=O)C3C4CC(C(Br)C4Br)C3C2=O)cc1 (stereo not drawn) | inactive |
| CC1(C)CC2CC(C)(CN2c2ncnc3ccc(Br)cc23)C1 (stereo not drawn) | inactive |
| O=C(CCN1CCc2ccccc2C(O)(c2ccccc2)C1)c1ccc2c(c1)OCCO2 (stereo not drawn) | inactive |

| Structure (SMILES) | fluorescence ratio F(max-min)/F0 |
| --- | --- |
| Cc1cccc(NC(=O)COc2ccccc2C)n1 | inactive |
| NC(=O)c1c(Nc2nc3c(F)cccc3s2)sc2c1CCCC2 | inactive |
| O=C(CN1CCN(c2ccc(Cl)cc2)CC1)N1CCCC1 | inactive |
| Cc1ccc(Cc2cnc(N)s2)o1 | inactive |
| Cc1nc(C)c(-c2csc(NCCc3ccccc3)n2)s1 | inactive |
| COC(=O)Cc1cc(=O)n(-c2nc3ccccc3s2)[nH]1 | inactive |
| CCOc1cc(-c2conc2N)cc(OCC)c1OCC | inactive |
| O=C(c1ccc(O)cc1)c1ccc(C(=O)O)c(C(=O)O)c1 | inactive |
| CCc1nnc(NC(=O)CSc2nc3c(c(=O)n2-c2ccccc2OC)SCC3)s1 | inactive |
| COc1cc2c(cc1O)C(SC)=NC(C)(C)C2 | inactive |
| Cc1cc(Br)ccc1NC(=O)c1cnc(N2CCN(c3ccccn3)CC2)c2ccccc12 | inactive |
| COc1ccc(Nc2nnc(C)c3ccccc23)cc1 | inactive |
| Cc1c(C(=O)N2CCN(c3ccc(F)cc3)CC2)oc2c1C(=O)CCC2 | inactive |
| FC(F)(F)c1cc(-c2cccs2)nc(NCc2ccco2)n1 | inactive |
| COc1ccc(C(=O)NNC(=S)NC(=O)c2ccccc2)cc1 | inactive |
| O=C(Nc1ccccc1N1CCOCC1)c1csc2c1CCCC2 | inactive |
| CC(Oc1ccc(F)cc1)C(=O)Nc1ccccc1C(=O)NC1CC1 (stereo not drawn) | inactive |
| Cc1ccc(N/C(N)=N/c2nc(C(F)(F)F)cc(C(F)(F)F)n2)cc1 | inactive |
| O=C(Oc1ccc(C(=S)N2CCOCC2)cc1)c1ccc(F)cc1 | inactive |
| COc1ccc(C(=O)CSc2n[nH]c(N)n2)cc1 | inactive |
| O=C(Nc1ccccc1Cl)N1CCN(c2ccc3nncn3n2)CC1 | inactive |
